Results filed as inconclusive are left out. Active and inactive are the calls of the source. Unless noted, calls come from the whole dose curve; as a rule, active = well fitted curve in the direction sought with a large enough effect in the repeat runs; inconclusive = weak or mixed curves; inactive = no such curve, though single readings can be large; an effect the other way counts as inactive or inconclusive.
Tests used:
[1] = qHTS assay to identify small molecule agonists of the vitamin D receptor (VDR) signaling pathway - cell viability counter screen (AID 743224); note: series mostly up to about 63 µM; % is set by controls: 0 for no effect and ±100 for the full control effect; nearly all actives have a fitted effect of over 50% in size
Summary of the method: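 Cells: VDR-bla, 2,000/well, settled 4 h. Treatment: compounds in DMSO, 16 h, 37C/5% CO2. Readout: CellTiter-Glo luminescence after 30 min RT.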

[2] = qHTS assay to identify small molecule antagonists of the vitamin D receptor (VDR) signaling pathway - cell viability counter screen (AID 743225); note: % is set by controls: 0 for no effect and ±100 for the full control effect; nearly all actives have a fitted effect of over 50% in size
Summary of the method: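 In this counter screen, VDR-bla HEK 293T cells receive test compound plus 3 nM final calcitriol for 16 h at 37C. Room-temperature steps of 2 h with the beta-lactamase substrate, then 30 min with CellTiter-Glo, precede the luminescence read.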

[3] = qHTS assay to identify small molecule agonists of the NFkB signaling pathway (AID 1159509; active = well fitted curve in the direction sought with a large enough effect in the signal ratio in the repeat runs, not every such curve was filed as active; the % refers to the signal ratio; note: series mostly up to about 61 µM; % is set by controls: 0 for no effect and ±100 for the full control effect)
Summary of the method: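 Agonist activity was read as beta-lactamase-driven FRET change (460 and 530 nm emission, 405 nm excitation) following 1.5 hr substrate loading at room temperature. Beforehand, ME-180 NFkB-bla reporter cells were treated with compounds for 5 hr at 37 C.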

[4] = qHTS assay to identify small molecule agonists of the NFkB signaling pathway - cell viability counter screen (AID 1159515; calls by dose curve; note: series mostly up to about 61 µM; % is set by controls: 0 for no effect and ±100 for the full control effect; nearly all actives have a fitted effect of over 55% in size)
Summary of the method: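 Cells are seeded (2,000 NFkB-bla ME-180 per well), rested overnight, and dosed with DMSO-dissolved compounds for 5 hr at 37 C. Viability is then read by CellTiter-Glo luminescence after 30 min at room temperature.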

[5] = qHTS assay to identify small molecule agonists of the endoplasmic reticulum stress response signaling pathway (AID 1159516; active = well fitted activation curve with a large enough effect in the signal ratio in the repeat runs, not every such curve was filed as active; the % refers to the signal ratio; note: % is set by controls: 0 for no effect and ±100 for the full control effect)
Summary of the method: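 Cells are seeded at 1,500 per well and incubated overnight. Compounds in DMSO are added for 5 hr at 37 C, then beta-lactamase FRET substrate for 2 hr at room temperature, and fluorescence at 460 and 530 nm is measured.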

[6] = qHTS assay to identify small molecule agonists of the endoplasmic reticulum stress response signaling pathway - cell viability counter screen (AID 1159517; calls by dose curve;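 note: HeLa cells carrying an ER stress response element beta-lactamase reporter; series mostly up to about 61 µM; % is set by controls: 0 for no effect and ±100 for the full control effect; nearly all actives have a fitted effect of over 50% in size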)
Summary of the method: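 In parallel with the ESRE reporter read, cytotoxicity was scored by CellTiter-Glo luminescence (30 min, room temperature) on HeLa ESRE-bla cells dosed for 5 hr.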

[7] = qHTS assay to identify small molecule antagonists of the retinoid-related orphan receptor gamma (ROR-gamma) signaling pathway - cell viability counter screen (AID 1159520); note: % is set by controls: 0 for no effect and ±100 for the full control effect; nearly all actives have a fitted effect of over 50% in size
Summary of the method: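 Tet-on ROR gamma CHO cells were given compounds for 2 hr, then doxycycline hyclate at 1 uM final, and incubated 16 hr at 37 C. Viability was measured as ATP content by CellTiter-Glo luminescence.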

[8] = qHTS assay to identify small molecule agonists of the AP-1 signaling pathway (AID 1159526; calls by dose curve; note: % is set by controls: 0 for no effect and ±100 for the full control effect)
[9] = qHTS assay to identify small molecule agonists of the RXR signaling pathway - cell viability counter screen (AID 1159529)
Summary of the method: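 Viability read-out for the RXR-alpha agonist qHTS: luminescent CellTiter-Glo signal after 30 min at RT. HEK 293T bla reporter cells, 2% charcoal-stripped FBS, 16 hr compound incubation; tetraoctyl ammonium bromide as cytotoxic control.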

[10] = qHTS assay to identify small molecule antagonists of the retinoid acid receptor (RAR) signaling pathway - cell viability counter screen (AID 1159551); note: % is set by controls: 0 for no effect and ±100 for the full control effect; nearly all actives have a fitted effect of over 35% in size
Summary of the method: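 Cells (C3RL4) are plated, incubated overnight, dosed with compound in DMSO, then given retinol at 1 uM final. After 6 h at 37 C, CellTiter-Glo is added and luminescence read following 30 min at room temperature.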

[11] = qHTS assay to identify small molecule agonists of the retinoic acid receptor (RAR) signaling pathway (AID 1159553); note: % is set by controls: 0 for no effect and ±100 for the full control effect
Summary of the method: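 Seed C3RL4 reporter cells at 1,000 per well and incubate overnight at 37 C. Add compounds in DMSO, incubate 6 hr. Add luciferase reagent, wait 30 min at room temperature, read luminescence.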

[12] = qHTS assay to identify small molecule antagonists of the estrogen related receptor (ERR) signaling pathway from Tox21 library - cell viability counter screen (AID 1224834); note: % is set by controls: 0 for no effect and ±100 for the full control effect; nearly all actives have a fitted effect of over 30% in size
Summary of the method: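 ERR cells, 2,000/well; 6 h settle at 37 C/5% CO2; pin-tool compound transfer in DMSO; 17.5 h at 37 C; CellTiter-Fluor, 30 min; fluorescence intensity.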

[13] = qHTS assay to identify small molecule agonists of the AP-1 signaling pathway - cell viability counter screen (AID 1159525; calls by dose curve; note: nearly all actives have a fitted effect of over 55% in size)
Summary of the method: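 Same-well cytotoxicity counter screen of the Tox21 10K library in ME-180 cells. The readout is ATP-dependent luminescence after 5 h compound treatment. Data are normalised to DMSO and tetra n-octyl ammonium bromide controls.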

[14] = qHTS assay to identify small molecule antagonists of the retinoic acid receptor (RAR) signaling pathway (AID 1159552)
Summary of the method: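 Using a RARE-driven luciferase construct in C3RL4 cells, retinol at 1 uM final provided the agonist stimulus while compounds were co-applied. After 6 hours at 37 C, luminescence was recorded to flag inhibitors of retinol signaling.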

[15] = molecular target: Nuclear receptor ROR-gamma (Homo sapiens) (UniProt P51449); assay: qHTS assay to identify small molecule antagonists of the retinoid-related orphan receptor gamma (ROR-gamma) signaling pathway (AID 1159521)
Summary of the method: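 Screening format: cell-based luciferase reporter in CHO cells with doxycycline-inducible RORγ. Compound pre-exposure lasts 2 h, doxycycline is 1 uM final, induction runs 16 h at 37 C, and ONE-Glo luminescence is read.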

[16] = molecular target: Retinoic acid receptor RXR-alpha (Homo sapiens) (UniProt P19793); assay: qHTS assay to identify small molecule agonists of the RXR signaling pathway (AID 1159527; calls by dose curve; note: % is set by controls: 0 for no effect and ±100 for the full control effect; nearly all actives have a fitted effect of over 35% in size)
Summary of the method: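 Fluorescence ratio readout (460 vs 530 nm) from GeneBLAzer RXR-alpha HEK 293T cells after 16 hr compound treatment; cells seeded 5 hr beforehand in low-serum, charcoal-stripped medium.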

[17] = qHTS assay to identify small molecule antagonists of the estrogen related receptor (ERR) signaling pathway - cell viability counter screen (AID 1224818)
Summary of the method: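 ERR cells, 2,000/well; 6 h settle at 37 C/5% CO2; compound pin transfer (DMSO); 17.5 h at 37 C; CellTiter-Fluor, 30 min, fluorescence read.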

[18] = tested on: estrogen-related receptor alpha (ERRalpha) with PGC-1alpha coactivator, human; assay: qHTS assay to identify small molecule antagonists of the estrogen related receptor signaling pathway with the pleiotropic PPARgamma coactivator (PGC) (AID 1224821; calls by dose curve)
Summary of the method: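 Luminescence from One-Glo luciferase reagent (30 min, room temperature) measured after 18 h compound treatment at 37 °C. Cells carry the PGC/ERR reporter and were seeded 6 h prior to dosing.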

[19] = qHTS assay to identify small molecule antagonists of the estrogen related receptor signaling pathway with the pleiotropic PPARgamma coactivator (PGC) cell viability counter screen (AID 1224822)
Summary of the method: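 Multiplexed viability counter screen run in PGC/ERR cells treated with compounds for 17.5 h at 37 C; live-cell protease signal measured by CellTiter-Fluor fluorescence.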

[20] = qHTS assay to identify small molecule agonists of the estrogen related receptor signaling pathway with the pleiotropic PPARgamma coactivator (PGC) (AID 1224823); note: % is set by controls: 0 for no effect and ±100 for the full control effect
Summary of the method: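 Luminescence from One-Glo reagent (30 min, room temperature) was read after 18 h compound treatment at 37 C of PGC/ERR cells plated 6 h beforehand; compounds delivered in DMSO by pin tool.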

Retinoic acid receptor RXR-alpha (Homo sapiens), sequence (P19793 whole entry, looked up): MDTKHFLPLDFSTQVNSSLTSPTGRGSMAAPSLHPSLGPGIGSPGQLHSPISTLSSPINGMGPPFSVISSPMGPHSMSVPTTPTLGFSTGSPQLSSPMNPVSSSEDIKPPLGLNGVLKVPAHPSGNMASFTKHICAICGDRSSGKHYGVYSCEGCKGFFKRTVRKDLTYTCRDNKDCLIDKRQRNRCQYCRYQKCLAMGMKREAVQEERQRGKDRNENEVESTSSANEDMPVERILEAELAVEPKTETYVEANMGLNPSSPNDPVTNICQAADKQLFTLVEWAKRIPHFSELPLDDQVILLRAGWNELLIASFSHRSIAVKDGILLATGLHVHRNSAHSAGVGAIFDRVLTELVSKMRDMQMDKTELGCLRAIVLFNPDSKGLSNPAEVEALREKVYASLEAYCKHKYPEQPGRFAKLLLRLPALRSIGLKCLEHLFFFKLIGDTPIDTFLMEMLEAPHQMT

CC1=CC(=O)CC(C)(C)C1=O
inactive: Potency [1] | Potency [2] | outcome [3] | outcome [4] | outcome [5] | outcome [6] | Potency [7] | Potency [8] | Potency [9] | outcome [10] | Potency [11] | Potency [12]

O=C(O)[C@@H]1CSCN1
inactive: Potency [1] | Potency [2] | outcome [3] | outcome [4] | outcome [5] | outcome [6] | Potency [7] | outcome [13] | Potency [8] | Potency [9] | outcome [10] | Potency [14] | Potency [11] | Potency [12]

CN1CCN(c2c(F)cc3c(=O)c(C(=O)O)cn4c3c2SCC4)CC1
inactive: Potency [2] | outcome [3] | outcome [4] | outcome [5] | outcome [6] | Potency [7] | outcome [13] | Potency [8] | Potency [9] | outcome [10] | Potency [14] | Potency [11] | Potency [12]

CCC(=O)O[C@]1(C(=O)SCF)[C@H](C)C[C@H]2[C@@H]3C[C@H](F)C4=CC(=O)C=C[C@]4(C)[C@@]3(F)[C@@H](O)C[C@@]21C
inactive: Potency [1] | Potency [2] | outcome [3] | outcome [4] | outcome [6] | Potency [7] | Potency [15] | outcome [13] | outcome [10] | Potency [11] | Potency [12]

O=C(O)CN(CCN(CC(=O)O)CC(=O)O)CCN(CC(=O)O)CC(=O)O
inactive: Potency [1] | Potency [2] | outcome [3] | outcome [4] | outcome [5] | activity, negative = cytotoxicity [7] 4.04% [at 19 µM] | activity change, negative = inhibition [15] -6.39% [at 19 µM] | activation [8] -0.136% [at 15.8 µM] | activation [16] 6.5% [at 15.8 µM] | activity change, negative = cytotoxicity [9] 2.65% [at 15.8 µM] | activity change, negative = cytotoxicity [10] 4.77% [at 19 µM] | Potency [11] | outcome [17] | outcome [18] | outcome [19] | outcome [20] | viability change, negative = cytotoxic [12] 4.74% [at 19 µM]

CC(=O)O[C@H]1CC[C@@]2(C)C(=CC[C@@H]3[C@@H]2CC[C@]2(C)C(C(C)=O)=CC[C@@H]32)C1
inactive: Potency [1] | Potency [2] | outcome [3] | outcome [4] | outcome [6] | Potency [7] | Potency [8] | Potency [9] | outcome [10] | Potency [14] | Potency [11] | Potency [12]

CCc1cc(Cl)c(OC)c(C(=O)NC[C@@H]2CCCN2CC)c1O
inactive: Potency [2] | outcome [3] | outcome [4] | outcome [5] | Potency [7] | Potency [15] | outcome [13] | outcome [10] | Potency [12]

C=CC1CO1 (stereo unspecified)
inactive: Potency [1] | Potency [2] | outcome [3] | outcome [4] | outcome [6] | Potency [7] | Potency [15] | Potency [8] | Potency [9] | outcome [10] | Potency [14] | Potency [11] | Potency [12]

From PubChem BioAssay (Tox21)
